Assay results from publication PMC12864922, “TDP-43 directly inhibits mRNA accumulation in neurites through modulation of mRNA stability”.
In all, about 9,900 sequences were measured (“r (bound/input frequency ratio)”: median about 0.7, highest 2% from about 6.5 on). This excerpt belongs to a sample that is enriched for the highest values.

B1: ENSMUSG00000058297.26|Spock2 (ssRNA)
RNA: GGGAGUUCUACAGUCCGACGAUCGCUUCGAUAUCCGCAUGCUAGGCCAGAAGAGACCUGGACAACAGCAGGCAACUUAGCAAAUGGAUCCGGAAGUCAGUGCGGAGGACCCUGGCUCCAGUGGGGGAGGACUGGGGAGUGUGGCUUGUGUGUAUGUGUGAUAUGAGAUGUGUGUGUAUGAUGUGAGAUGUGAGUGUGUGAUGUGAGAUGUGUGUAUGUGAGAUGUGUGUGUGUGUGUGUGUGUGUGUGAUGUGAGUCACCCAAAGGUCCCUAUGUUAUUGAUUUUCAAAUGCACACUUUCACACUCUUGCGGUCGCACUAGUGUGGAAUUCUCGGGUGUCAAGG
B2: ENSMUSG00000058297.24|Spock2 (ssRNA)
RNA: GGGAGUUCUACAGUCCGACGAUCGCUUCGAUAUCCGCAUGCUAGCCAGAAAGACAGGCCAGAAGAGACCUGGACAACAGCAGGCAACUUAGCAAAUGGAUCCGGAAGUCAGUGCGGAGGACCCUGGCUCCAGUGGGGGAGGACUGGGGAGUGUGGCUUGUGUGUAUGUGUGAUAUGAGAUGUGUGUGUAUGAUGUGAGAUGUGAGUGUGUGAUGUGAGAUGUGUGUAUGUGAGAUGUGUGUGUGUGUGUGUGUGUGUGUGAUGUGAGUCACCCAAAGGUCCCUAUGUUAUUGAUUUUCAAAUGCUCUUGCGGUCGCACUAGUGUGGAAUUCUCGGGUGUCAAGG
B3: ENSMUSG00000058297.25|Spock2 (ssRNA)
RNA: GGGAGUUCUACAGUCCGACGAUCGCUUCGAUAUCCGCAUGCUAAAGACAGGCCAGAAGAGACCUGGACAACAGCAGGCAACUUAGCAAAUGGAUCCGGAAGUCAGUGCGGAGGACCCUGGCUCCAGUGGGGGAGGACUGGGGAGUGUGGCUUGUGUGUAUGUGUGAUAUGAGAUGUGUGUGUAUGAUGUGAGAUGUGAGUGUGUGAUGUGAGAUGUGUGUAUGUGAGAUGUGUGUGUGUGUGUGUGUGUGUGUGAUGUGAGUCACCCAAAGGUCCCUAUGUUAUUGAUUUUCAAAUGCACACUCUCUUGCGGUCGCACUAGUGUGGAAUUCUCGGGUGUCAAGG
B4: ENSMUSG00000058297.22|Spock2|119:123;127:140;149:160;174:180;189:198;204:229 (ssRNA)
RNA: GGGAGUUCUACAGUCCGACGAUCGCUUCGAUAUCCGCAUGCUAAGGGUGCCGACGGCCAGAAAGACAGGCCAGAAGAGACCUGGACAACAGCAGGCAACUUAGCAAAUGGAUCCGGAAGUCAGUGCGGAGGACCCUGGCUCCAGUGGGGGAGGACUGGGGACACACGCUACACACAUACACACAUAUGAGAACACACACAUACAUGUGAGAUGUGACACACACAUGUGAGAACACACAUACUGAGAACACACACACACACACACACACACACAUGUGAGUCACCCAAAGGUCCCUAUGUUAUUCUCUUGCGGUCGCACUAGUGUGGAAUUCUCGGGUGUCAAGG
B5: ENSMUSG00000058297.23|Spock2|113:117;121:134;143:154;168:174;183:192;198:223 (ssRNA)
RNA: GGGAGUUCUACAGUCCGACGAUCGCUUCGAUAUCCGCAUGCUACCGACGGCCAGAAAGACAGGCCAGAAGAGACCUGGACAACAGCAGGCAACUUAGCAAAUGGAUCCGGAAGUCAGUGCGGAGGACCCUGGCUCCAGUGGGGGAGGACUGGGGACACACGCUACACACAUACACACAUAUGAGAACACACACAUACAUGUGAGAUGUGACACACACAUGUGAGAACACACAUACUGAGAACACACACACACACACACACACACACAUGUGAGUCACCCAAAGGUCCCUAUGUUAUUGAUUUUCUCUUGCGGUCGCACUAGUGUGGAAUUCUCGGGUGUCAAGG
B6: ENSMUSG00000058297.26|Spock2|95:99;103:116;125:136;150:156;165:174;180:205 (ssRNA)
RNA: GGGAGUUCUACAGUCCGACGAUCGCUUCGAUAUCCGCAUGCUAGGCCAGAAGAGACCUGGACAACAGCAGGCAACUUAGCAAAUGGAUCCGGAAGUCAGUGCGGAGGACCCUGGCUCCAGUGGGGGAGGACUGGGGACACACGCUACACACAUACACACAUAUGAGAACACACACAUACAUGUGAGAUGUGACACACACAUGUGAGAACACACAUACUGAGAACACACACACACACACACACACACACAUGUGAGUCACCCAAAGGUCCCUAUGUUAUUGAUUUUCAAAUGCACACUUUCACACUCUUGCGGUCGCACUAGUGUGGAAUUCUCGGGUGUCAAGG
B7: ENSMUSG00000058297.23|Spock2 (ssRNA)
RNA: GGGAGUUCUACAGUCCGACGAUCGCUUCGAUAUCCGCAUGCUACCGACGGCCAGAAAGACAGGCCAGAAGAGACCUGGACAACAGCAGGCAACUUAGCAAAUGGAUCCGGAAGUCAGUGCGGAGGACCCUGGCUCCAGUGGGGGAGGACUGGGGAGUGUGGCUUGUGUGUAUGUGUGAUAUGAGAUGUGUGUGUAUGAUGUGAGAUGUGAGUGUGUGAUGUGAGAUGUGUGUAUGUGAGAUGUGUGUGUGUGUGUGUGUGUGUGUGAUGUGAGUCACCCAAAGGUCCCUAUGUUAUUGAUUUUCUCUUGCGGUCGCACUAGUGUGGAAUUCUCGGGUGUCAAGG

target: TDP-43 (Homo sapiens, UniProt Q13148 1-414); assay: RNA Bind-n-Seq with designed 260-mer pool; 25 mM Tris-HCl, 150 mM KCl, 3 mM MgCl2, BSA (printed 500 mg/mL), 20 units/mL SUPERase IN; pH not stated; 500 nM RNA pool, 1 h, 4 C; TDP-43 5, 50, 500 nM; high values mean tight binding; conditions: protein: recombinant; tags: SBP (GST cleaved off with PreScission; pGEX-GST-SBP)
Sequence (Q13148 whole entry): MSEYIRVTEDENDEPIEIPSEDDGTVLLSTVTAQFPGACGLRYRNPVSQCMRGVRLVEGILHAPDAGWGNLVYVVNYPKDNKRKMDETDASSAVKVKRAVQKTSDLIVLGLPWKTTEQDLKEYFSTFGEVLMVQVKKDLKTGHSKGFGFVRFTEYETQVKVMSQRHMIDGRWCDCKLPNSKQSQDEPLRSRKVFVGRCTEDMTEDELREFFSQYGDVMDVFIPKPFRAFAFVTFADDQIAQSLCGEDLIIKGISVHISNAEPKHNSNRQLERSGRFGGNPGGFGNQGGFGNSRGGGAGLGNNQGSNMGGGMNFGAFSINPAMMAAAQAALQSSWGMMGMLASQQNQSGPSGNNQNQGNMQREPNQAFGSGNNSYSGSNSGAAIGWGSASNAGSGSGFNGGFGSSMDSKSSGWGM
Outline: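 The incubation lasted 1 h at 4 °C and used 500 nM of an in vitro-transcribed 260-nt 3′ UTR oligo pool with recombinant SBP-tagged TDP-43 at 5, 50 or 500 nM immobilized on streptavidin beads. It took place in 25 mM Tris-HCl, 150 mM KCl, 3 mM MgCl2, BSA and SUPERase IN. Bound RNA was washed, eluted with biotin, converted to cDNA, PCR-amplified and sequenced to give R, each oligo's normalized abundance in the bound sample divided by that in input. Two independent protein batches provided the duplicates.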

Binder | binding signal
B1 | 6.34 R (bound/input frequency ratio)
B2 | 9.99 R (bound/input frequency ratio)
B3 | 6.77 R (bound/input frequency ratio)
B4 | 2.11 R (bound/input frequency ratio)
B5 | 4.42 R (bound/input frequency ratio)
B6 | 3.09 R (bound/input frequency ratio)
B7 | 6.74 R (bound/input frequency ratio)
